Mtb MbtI inh: MbtI salicylate synthase inhibitors, primary screen, biochemical, fluorescence intensity; P9WFX0; purified MbtI enzyme, fluorescence intensity read-out; inhibition, % (no concentration beside the values); 0.89% of 100,000 active; in the data active = inhibition mostly above about 56%, no sharp cut-off; inactive = mostly below about 77%
Target sequence (P9WFX0 whole entry, looked up): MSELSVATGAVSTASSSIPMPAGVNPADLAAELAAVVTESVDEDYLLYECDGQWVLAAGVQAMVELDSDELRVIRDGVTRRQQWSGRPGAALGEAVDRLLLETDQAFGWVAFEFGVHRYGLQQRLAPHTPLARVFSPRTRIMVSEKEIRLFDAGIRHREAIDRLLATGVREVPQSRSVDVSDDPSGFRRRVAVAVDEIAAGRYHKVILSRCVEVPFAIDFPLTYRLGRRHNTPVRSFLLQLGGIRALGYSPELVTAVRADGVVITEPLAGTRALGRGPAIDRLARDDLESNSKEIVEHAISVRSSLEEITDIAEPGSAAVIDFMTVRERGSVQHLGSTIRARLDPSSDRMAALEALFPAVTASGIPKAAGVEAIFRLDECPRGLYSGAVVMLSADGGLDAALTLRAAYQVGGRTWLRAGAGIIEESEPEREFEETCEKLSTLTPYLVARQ
PV pol inh: poliovirus RdRp elongation inhibitors, primary screen, biochemical, fluorescence polarization, total intensity; Genome polyprotein (Poliovirus type 1 (strain Mahoney)), P03300; poliovirus polymerase elongation; active compounds read low; % elongation, % (compound at 16.7 µg/mL); 0.66% of 150,000 active; AID 588519, 2011; in the data active = % elongation below about 90%
MenB inh: M. tuberculosis MenB inhibitors, primary screen, biochemical, absorbance; MenB enzyme assay, absorbance read-out; 1,4-dihydroxy-2-naphthoyl-CoA synthase (Mycobacterium tuberculosis (strain ATCC 25618 / …; 0.43% of 100,000 active; AID 540299, 2011; inhibition, % (test concentration not listed); in the data active = inhibition above about 21%, passing the limit was not always enough
Hits are given with their value; - = inactive; . = no result shown. Most compounds without a hit are left out; they make up all but 1.5% or so of the library.

SMILES | Mtb MbtI inh | PV pol inh | MenB inh
C/C(=C/C(=O)O)C(=O)Nc1nc(-c2cccs2)cs1 | 72 | . | -
CCOc1ccc(-n2c(SCC(=O)NC3CCCC3)nnc2-c2ccoc2C)cc1 | - | - | 36
C/C=C/C(=O)Nc1ccccc1OC | - | - | -
CC(=O)Oc1ccc(N2C(=O)C3C4C=CC(C(OC(C)=O)OC(C)=O)(O4)C3C2=O)cc1 (stereo unspecified) | . | - | -
CC(C)CNc1nc2ccccc2s1 | - | - | .
Cc1cc(C)nc(SCC(=O)OCN2C(=O)c3ccccc3C2=O)n1 | - | - | -
Cc1ccc2c(c1)c1c(n2C)/C(=N/NC(N)=S)CCC1 | - | - | -
COc1cccc(-n2cc(C(=O)N3CCN(C(=O)c4ccco4)CC3)c3ccccc3c2=O)c1 | - | - | -
CCC(CC)c1nnc(NC(=O)CCc2c(C)noc2C)s1 | - | - | -
Cc1c(C(=O)O)sc2nc[nH]c(=O)c12 | . | - | -
COc1ccc(Cl)cc1NC(=O)c1sc2nc(-c3ccc(OC)c(OC)c3)ccc2c1N | . | - | .
CN(C)C(CNc1ncnc2cc(Cl)ccc12)c1ccco1 (stereo unspecified) | - | - | -
Clc1ncnc2sc3c(c12)CCC3 | 89 | - | -
NC(=O)CC(=O)c1c(O)c2ccccc2n(-c2ccccc2)c1=O | . | - | -
C=CCN1C(=O)C(Cc2ccc(F)cc2)S/C1=N\N=C/c1ccco1 (stereo unspecified) | - | - | -
CSc1ccccc1NC(=O)CN1c2ccccc2CC1C (stereo unspecified) | - | - | -
C=CCn1c(Cc2ccc(O)c(Cl)c2)n[nH]c1=S | 93 | - | -
CN1C(=O)C(=Cc2cn(CC(=O)O)c3ccccc23)C(=O)N(C)C1=S | 75 | - | -
CCOC(=O)c1sc(Nc2nc3ccccc3nc2Cl)c(C#N)c1C | - | - | -
CNC(=O)Oc1ccc2sc(=O)oc2c1 | - | . | .
O=C(Cn1cnc2c(oc3ccccc32)c1=O)c1ccccc1 | - | - | -
N#C/C(C(N)=O)=C(/S)Nc1ccccc1 | - | - | -
CCC(c1nnnn1C(C)(C)CC)N1CCN(c2ccccc2)CC1 (stereo unspecified) | - | - | -
CCOC(=O)C1CCCN(C(=O)c2cn(CC)c3ccc(S(=O)(=O)N(C)C4CCCCC4)cc3c2=O)C1 (stereo unspecified) | - | - | -
CCC(Sc1nc2c(c(=O)[nH]1)CCC2)C(=O)Nc1cccc(OC)c1 (stereo unspecified) | 96 | - | -
SMILES | Mtb MbtI inh | PV pol inh | MenB inh
CCOc1ccc(/C=N\n2c(C)nnc2C)cc1 | - | - | -
COc1ccc(N2C(=O)c3ccccc3NC23CCCC3)cc1 | - | - | -
Cn1ccccc1=S | - | - | -
O=C(O)c1ccc(NC(CC(=O)c2ccc(Cl)cc2)c2ccccc2)cc1 (stereo unspecified) | - | - | -
O=C(CC(Nc1ccccc1)C(=O)O)c1ccccc1 (stereo unspecified) | - | - | -
N#Cc1nc2c(C#N)c3ccc4ccccc4n3c2nc1C#N | - | - | -
CCN(CC)C(=O)CSc1nnc(C)s1 | - | - | -
CCS(=O)(=O)N1CCN(C2CCCCCCC2)CC1 | - | - | -
Clc1nc(Cl)nc(Nc2ccccc2)n1 | . | 87 | -
O=C1c2cccc3c(N4CCCCC4)ccc(c23)C(=O)N1c1ccccn1 | - | - | 36
Cc1nc(-c2ccc3c(c2)OCCO3)cs1 | 92 | 78 | -
CC(=O)Nc1ccc2c(c1)C1C=CCC1C(C(=O)O)N2 (stereo unspecified) | - | . | .
CC(C(=O)Nc1ccccc1)N1CCCCC1 (stereo unspecified) | - | - | -
O=C1N=c2ccccc2=C1c1sc(=O)[nH]c1O | - | - | -
Cc1ccc(C)n1-c1ccsc1C(=O)O | - | 48 | -
COc1cccc(NC(=O)C(Sc2nnc3n2CCCCC3)c2ccccc2)c1 (stereo unspecified) | - | - | -
CCCNC(=O)NC1CC(C)(C)NC(C)(C)C1 | - | - | -
CNC(=O)Oc1c(Br)cc2sc(=O)oc2c1Br | 100 | - | -
O=C(Nc1ccccc1)c1nnn(Cc2ccccc2)c1NC(=O)C(F)(F)F | . | 89 | -
CCCOC(=O)c1c(NC(=O)CSc2nc(-c3ccco3)cc(C(F)(F)F)n2)sc(C(=O)N(C)C)c1C | - | - | -
O=C(O)c1ccc(S(=O)(=O)Nc2ccc3oc(=O)sc3c2)cc1 | 78 | . | .
CC1CCN(C(=O)Cn2cc(C=C3C(=O)N(C)C(=O)N(C)C3=O)c3ccccc32)CC1 | - | - | -
Nc1ccc(S(=O)(=O)CCSS(=O)(=O)c2ccc(N)cc2)cc1 | 99 | 63 | -
CNC(=S)N/N=C/c1cccc(Cl)c1 | - | 13 | -
